Where “and” joins values, the source holds several entries; their conditions need not be identical. Identical values can stand only once. This is part of a sample that, as a whole, favours compounds with a hit. Of some 79,000 tested, about 15% had one in any assay. A structure can be active in one record and inactive in another. Calls of active or inactive are those of the source. Cut-off read from the data, not from the text of the source: active = growth inhibition above about 70%; inactive = the rest.
experiment: NCI Yeast Anticancer Drug Screen. Data for the rad50 strain (AID 155);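 note: 0% = growth of vehicle-only cultures of the same strain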; details: S. cerevisiae rad50 strain growth inhibition; at 50.0 µM (retest, dose inferred, filed as 5.0); stronger effect = higher value
How it was run: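 Genetically altered yeast (DNA repair pathway); compound treatment; growth inhibition vs vehicle ctrl.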

| SMILES | growth inhibition |
| --- | --- |
| CN(C)c1ccc(C2CC(C)(O)Oc3cc4c(cc32)OCO4)cc1 (stereo unspecified) | 77% (active) |
| O=P(NC1CCCCC1)(OCc1ccccc1)OCc1ccccc1 | 14% (inactive) |
| COc1oc(C(=O)NC2CCCCC2)c(-c2ccc(Cl)cc2)c1S(=O)(=O)c1ccccc1 | 92% (active) |
| C[Si](C)(C)/C=C/CCNC(C#N)c1ccccc1 (stereo unspecified) | 99% (active) |
| CCOc1ccc(NC(=O)C2=C(C)NC(C)=C(C(=O)Nc3ccc(OCC)cc3)C2c2cccc([N+](=O)[O-])c2)cc1 | 84% (active) |
| CN(C)CCOC1(Cc2ccc(F)cc2)CCC(C(C)(C)C)CC1 (stereo unspecified) | 65% (inactive) and 92% (active) |
| CC1(C)CC(=O)C(/C=N/c2nc(-c3ccccc3)cs2)=C(O)C1 | 57% (inactive) |
| CC(=O)Nc1ccc2c(c1)Cc1cc(N=C3C=CC(=O)O3)ccc1-2 | 99% (active) |
| O=C1C=C(Cl)C(=O)C(c2ccc(Cl)cc2)=C1 | 97% (active) |
| CNCCCNc1c2ccccc2nc2cccc([N+](=O)[O-])c12 | 95% (active) |
| CCCCCCCCCCCC(O)S(=O)(=O)O (stereo unspecified) | 20% (inactive) |
| CC(C)OC(=O)c1ccc(CCc2cc(O)c(Br)cc2O)cc1 | 99% (active) |
| CCc1cc(O)c(Cl)c(C)c1Cl | 77% (active) |
| C(=Nc1ccc(-c2cc(-c3ccccc3)nc3ccc4ccccc4c23)cc1)c1ccccc1 | 54% (inactive) |
| CSc1nc(C)c(CCOC(C)=O)c(N=P(c2ccccc2)(c2ccccc2)c2ccccc2)n1 | 42% (inactive) |
| CS(=O)(=O)SCc1ccc([N+](=O)[O-])cc1 | 93% (active) |

Reference: PubChem BioAssay (NCI)
